Source: PubChem BioAssay
Calls of active or inactive are those of the source. Unless noted, the rule behind the calls is not given here.

Experiments:
[1] = HepG2 liver cancer cell viability effects, profiling panel, resazurin fluorescence, 24 h, PK04 Diversity Set (AID 1172); conditions: higher = more signal; note: test concentration not given here
[2] = basal S. cerevisiae growth modulation, no modifier, primary screen, OD600, strain BY4716, 24 h, basal condition (AID 1173); conditions: OD600, 24 h, higher = more signal, called active from +8 up or from −8 down
[3] = MM1S myeloma cell viability, profiling panel, resazurin fluorescence, basal, 24 h, PK04 Diversity Set (AID 1174); conditions: higher = more signal, called active from +8 up or from −8 down;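 note: MM1S multiple myeloma cell line; test concentration not given here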
[4] = target: Dihydroorotate dehydrogenase (quinone), mitochondrial (Plasmodium falciparum (isolate 3D7)) (UniProt Q08210); assay: PfDHODH enzyme inhibitors, primary screen, biochemical, C-terminal His tag, absorbance 600 nm (AID 1175); conditions: DCIP absorbance 600 nm, higher = more signal, called active from +8 up or from −8 down;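 note: recombinant parasite enzyme with a five histidine tag at its C terminus; test concentration not given here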
Dihydroorotate dehydrogenase (quinone), mitochondrial (Plasmodium falciparum (isolate 3D7)), sequence (Q08210 whole entry, looked up): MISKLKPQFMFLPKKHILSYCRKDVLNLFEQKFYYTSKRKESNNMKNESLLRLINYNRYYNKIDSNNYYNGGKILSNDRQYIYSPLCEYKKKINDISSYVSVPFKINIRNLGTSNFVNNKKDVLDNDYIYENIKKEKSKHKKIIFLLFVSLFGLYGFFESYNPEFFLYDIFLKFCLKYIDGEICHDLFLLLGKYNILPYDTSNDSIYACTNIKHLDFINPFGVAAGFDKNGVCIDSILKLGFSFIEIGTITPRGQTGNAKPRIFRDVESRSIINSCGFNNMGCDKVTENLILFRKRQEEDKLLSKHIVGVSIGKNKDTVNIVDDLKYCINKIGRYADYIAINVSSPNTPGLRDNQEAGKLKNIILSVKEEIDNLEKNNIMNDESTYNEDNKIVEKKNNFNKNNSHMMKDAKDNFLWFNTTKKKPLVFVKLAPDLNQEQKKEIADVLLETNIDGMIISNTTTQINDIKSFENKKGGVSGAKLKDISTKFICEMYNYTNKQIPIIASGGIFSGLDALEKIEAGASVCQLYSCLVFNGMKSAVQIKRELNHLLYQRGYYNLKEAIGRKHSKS

[5] = P. aeruginosa biofilm formation inhibitors, primary screen, strain PAO1, LB-PBS medium, absorbance 600 nm (AID 1176); note: test concentration not given here; conditions: P. aeruginosa PAO1 growth/biofilm, A600, 12 h; higher = more signal
[6] = S. cerevisiae RM11-1a growth modifiers, primary screen, strain RM11-1a, OD600, basal, 24 h (AID 1177); conditions: OD600, 24 h, higher = more signal, called active from +8 up or from −8 down;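 note: cultures grown under basal conditions with no added stressor; test concentration not given here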
[7] = E. coli acrAB mutant growth effects, primary screen, E. coli filamentation inducers, strain DRC39, OD650, 24 h (AID 1178); conditions: higher = more signal, called active from +8 up or from −8 down;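 note: growth measured as culture turbidity by optical density at 650 nm; test concentration not given here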
[8] = E. coli acrAB mutant growth effects, primary screen, E. coli filamentation inducers, strain DRC39, OD650, 48 h (AID 1179);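 note: screen aims at cell division blockers that make cells filament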; conditions: E. coli DRC39 delta-acrAB growth, higher = more signal, called active from +8 up or from −8 down
[9] = RPMI8226 myeloma cell viability, profiling panel, resazurin fluorescence, basal, 24 h, PK04 Diversity Set (AID 1180); conditions: higher = more signal;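 note: RPMI8826 multiple myeloma cell line at 5000 cells per well; test concentration not given here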
[10] = target: E3 ubiquitin-protein ligase XIAP (Homo sapiens) (UniProt P98170); assay: XIAP binders, primary screen, biophysical, small-molecule microarray, fluorescence 635 nm (AID 1181); conditions: small-molecule microarray binding, higher = more signal;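 note: score merges 667 nm emission and signal to noise over triplicate slides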
E3 ubiquitin-protein ligase XIAP (Homo sapiens), sequence (P98170 whole entry, looked up): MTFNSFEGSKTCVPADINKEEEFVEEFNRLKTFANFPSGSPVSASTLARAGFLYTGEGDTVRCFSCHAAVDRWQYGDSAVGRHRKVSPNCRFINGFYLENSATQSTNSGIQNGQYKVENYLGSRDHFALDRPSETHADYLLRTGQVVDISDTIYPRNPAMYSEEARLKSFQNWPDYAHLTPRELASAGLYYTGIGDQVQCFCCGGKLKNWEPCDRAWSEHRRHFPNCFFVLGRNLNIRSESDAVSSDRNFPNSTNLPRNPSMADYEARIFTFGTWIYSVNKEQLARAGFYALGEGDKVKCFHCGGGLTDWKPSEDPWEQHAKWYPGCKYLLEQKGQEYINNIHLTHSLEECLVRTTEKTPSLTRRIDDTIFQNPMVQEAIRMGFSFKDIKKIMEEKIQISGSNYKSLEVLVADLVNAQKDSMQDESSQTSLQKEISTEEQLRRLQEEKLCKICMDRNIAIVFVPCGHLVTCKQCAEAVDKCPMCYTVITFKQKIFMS

Structure (SMILES) | z-score [1] | z-score [2] | z-score [3] | composite z-score [4] | z-score [5] | z-score [6] | z-score [7] | z-score [8] | z-score [9] | composite z-score [10]
C=CCN1C(=O)[C@@]2(O[C@@H](CCO)[C@H]([Si](C)(C)c3ccc(OC)cc3)[C@H]2C)c2cc(NC(=O)[C@H](C)O)ccc21 | -1.15 | -2.34 (inactive) | -2.15 (inactive) | -0.108 (inactive) | 1.73 (inactive) | 2.32 (inactive) | 0.895 (inactive) | 0.403 (inactive) | -2.3 | 0.555
O=C1O[C@@H](c2ccccc2)[C@@H](c2ccccc2)N2[C@@H](c3ccc(O)cc3)[C@]3(C(=O)Nc4ccc(C#CC5(O)CCCCCC5)cc43)[C@@H](C(=O)N3CCN(c4ncccn4)CC3)[C@H]12 | 1.63 | -0.271 (inactive) | 0.0176 (inactive) | -1.08 (inactive) | -0.641 (inactive) | 0.642 (inactive) | 0.614 (inactive) | 0.11 (inactive) | 1.1 | -0.127
COc1cc(NN2C(C(O)c3ccc(I)cc3)C=CC3C(=O)N(C)C(=O)C32)cc(OC)c1OC (stereo not given) | -1.7 | 0.643 (inactive) | -0.297 (inactive) | -0.698 (inactive) | 1.08 (inactive) | -0.377 (inactive) | 0.168 (inactive) | -0.413 (inactive) | -0.786 | 0.346
[N-]=[N+]=NCc1ccccc1[C@H]1OC(c2ccc(OCCCO)cc2)=N[C@@]1(Cc1ccccc1)C(N)=O | 1.16 | -3.32 (inactive) | -0.0284 (inactive) | -0.174 (inactive) | -0.195 (inactive) | 1.01 (inactive) | 0.961 (inactive) | 0.195 (inactive) | -0.373 | -0.124
COC(=O)[C@@]1(Cc2ccccc2)[C@H]2c3cc(C(=O)N(C)C)n(Cc4ccc(O)c(OC)c4)c3C[C@H]2CN1C(=O)c1ccccc1 | 0.563 | 1.12 (inactive) | 0.301 (inactive) | -2.88 (inactive) | 1.47 (inactive) | 0.458 (inactive) | -0.846 (inactive) | 0.202 (inactive) | -1.24 | 0.0422
CN(C)C(=O)[C@@]1(CCC(=O)OC(C)(C)C)COC(c2ccc(OCCCO)cc2)=N1 | 0.791 | -0.874 (inactive) | 0.265 (inactive) | -0.883 (inactive) | -0.512 (inactive) | -0.0602 (inactive) | 0.115 (inactive) | 0.465 (inactive) | -0.195 | -0.0559
C=C(/C(=C/C[C@@H](OC(=O)c1ccncc1)c1cccc(OCCO)c1)c1cc(C(=O)OC)ccc1OC)C(C)C | 0.677 | -0.243 (inactive) | -0.261 (inactive) | -2.04 (inactive) | 1.16 (inactive) | 0.0342 (inactive) | 2.07 (inactive) | 1.42 (inactive) | 0.301 | -0.107
C=CCC(OC(C)=O)[C@@H]1[C@@H](N(Cc2ccc(-c3cccc(C(F)(F)F)c3)o2)C(=O)c2cccc3ccccc23)c2cc(OCCCO)ccc2N1C(=O)c1ccc(-c2ccccc2)cc1 (stereo not given in full) | -1.02 | -0.0033 (inactive) | -1.1 (inactive) | 0.821 (inactive) | -0.416 (inactive) | 0.0679 (inactive) | 0.147 (inactive) | -0.241 (inactive) | -0.851 | -0.031
O=C(NCc1ccccc1)[C@]1(Cc2ccccc2)N=C(c2ccc(OCCCO)cc2)O[C@@H]1c1ccccc1 | 0.455 | 1.41 (inactive) | -1.91 (inactive) | 1.8 (inactive) | 1.19 (inactive) | 3.75 (inactive) | 0.653 (inactive) | -0.642 (inactive) | -1.79 | 0.0871
CCCCCCC#C[Si](O[C@H](c1ccccc1)c1cn(Cc2cccc(Cl)c2)nn1)(C(C)C)C(C)C | 0.809 | -0.419 (inactive) | 1.31 (inactive) | -0.0872 (inactive) | 0.101 (inactive) | 0.738 (inactive) | 0.804 (inactive) | 1.19 (inactive) | 2.01 | -0.0447
CN(C)C(=O)[C@@]1(CCS(=O)(=O)c2ccccc2)N=C(c2ccc(OCCCO)cc2)O[C@H]1c1ccccc1CN=[N+]=[N-] | 1.01 | -1.19 (inactive) | 0.958 (inactive) | 0.307 (inactive) | -0.385 (inactive) | -0.791 (inactive) | 1.13 (inactive) | 0.802 (inactive) | 0.251 | -0.0381
COC(=O)C(CC#Cc1ccc2c(c1)[C@]1(C(=O)N2)[C@H](c2ccc(OCCO)cc2)N2[C@H](c3ccccc3)[C@H](c3ccccc3)OC(=O)[C@H]2[C@@H]1C(=O)O)C(=O)OC | 0.669 | 0.156 (inactive) | 1.09 (inactive) | -16.3 (active) | 2.28 (inactive) | 1.48 (inactive) | 1.29 (inactive) | 1.33 (inactive) | 0.749 | -0.194
C=C[C@@H](O)[C@H]1CC(c2ccccc2)=NO1 | 0.0502 | -2.38 (inactive) | 0.325 (inactive) | -0.344 (inactive) | -0.496 (inactive) | -0.2 (inactive) | -0.105 (inactive) | 0.194 (inactive) | 1.08 | -0.0473
C=CC[C@]1(C(=O)NCC(O)CO)N=C(c2ccc(OCCCO)cc2)O[C@H]1c1ccccc1N=[N+]=[N-] (stereo not given in full) | 0.662 | -0.746 (inactive) | -0.302 (inactive) | 1.13 (inactive) | 0.755 (inactive) | 0.329 (inactive) | 0.769 (inactive) | -0.579 (inactive) | 0.245 | -0.106
COc1ccc([Si](C)(C)[C@H]2[C@H](CC(=O)N3CCC[C@H]3CO)O[C@@]3(C(=O)N(Cc4ccc(N5C(=O)c6cccc7cccc5c67)cc4)c4ccccc43)[C@@H]2C)cc1 | -1.83 | 0.147 (inactive) | -1.61 (inactive) | -1.84 (inactive) | 0.189 (inactive) | 1.02 (inactive) | -0.788 (inactive) | -0.848 (inactive) | -1.16 | -0.392
CN(C)C(=O)[C@]1(Cc2ccccc2N=[N+]=[N-])N=C(c2ccc(OCCCO)cc2)O[C@@H]1c1ccccc1CN=[N+]=[N-] | 2.37 | -1.93 (inactive) | -1.13 (inactive) | -0.106 (inactive) | -0.165 (inactive) | -0.495 (inactive) | 0.804 (inactive) | 0.7 (inactive) | -0.997 | 0.152
C[C@]12C(=O)N(CCCO)[C@@H]3C(=O)N(c4ccc(Cl)cc4)CC=CC31O[C@@H]1/C=C\CCCOC(=O)C12 (stereo not given in full) | -0.468 | -0.0146 (inactive) | -0.291 (inactive) | 0.0021 (inactive) | -0.553 (inactive) | -0.965 (inactive) | -0.477 (inactive) | -0.464 (inactive) | -0.217 | 0.734
C=CC[C@@]1(C(=O)NCCN2CCOCC2)N=C(c2ccc(OCCCO)cc2)O[C@@H]1c1ccccc1 | 0.255 | -0.0792 (inactive) | 0.275 (inactive) | 1.61 (inactive) | 1.13 (inactive) | 1.45 (inactive) | 0.297 (inactive) | -0.483 (inactive) | 0.482 | -0.237
COc1ccc(C#Cc2ccc3c(c2)[C@]2(C(=O)N3)[C@H](C(N)=O)[C@H]3C(=O)O[C@H](c4ccccc4)[C@H](c4ccccc4)N3[C@@H]2c2ccc(O)cc2)cc1 | -0.295 | -0.299 (inactive) | -4.88 (inactive) | 0.817 (inactive) | 1.41 (inactive) | 1.68 (inactive) | 0.666 (inactive) | 0.714 (inactive) | -6.43 | 0.0031
CCCC=C(CCC)[C@@H](NS(=O)(=O)c1ccccc1)c1ccc(C(F)(F)F)cc1 | -0.574 | 0.892 (inactive) | -2.56 (inactive) | -0.62 (inactive) | -0.415 (inactive) | 1.07 (inactive) | -0.28 (inactive) | -0.428 (inactive) | -3.59 | 0.0039
COC(=O)[C@@]1(Cc2ccccc2)[C@H]2c3cc(C(=O)N4CCCC4)n(CCO)c3C[C@H]2CN1C(=O)c1ccccc1 | 0.445 | 0.192 (inactive) | -0.892 (inactive) | -1.2 (inactive) | 0.259 (inactive) | -0.483 (inactive) | 0.355 (inactive) | 1.05 (inactive) | 0.309 | 0.202
O=[N+]([O-])c1ccc(C[n+]2ccc(-c3ccc(CO)cc3)cc2)o1 | -0.216 | -5.16 (inactive) | -0.979 (inactive) | -1.94 (inactive) | 0.503 (inactive) | -0.0644 (inactive) | -1.11 (inactive) | -0.495 (inactive) | -0.904 | -0.0047
CO[C@H]1O[C@H](CO)[C@@H](OC(=O)Nc2ccc(C(F)(F)F)cc2)[C@H](OC(=O)Nc2ccccc2)[C@H]1OC(=O)Nc1ccccc1 | -5.15 | 0.0673 (inactive) | -6.47 (inactive) | 0.0214 (inactive) | -0.276 (inactive) | 2.72 (inactive) | 0.201 (inactive) | -1.17 (inactive) | -6.11 | 0.166
